# Experiments:
# Assay in all cases: DAPPL (digital affinity profiling via proximity ligation, sequencing); 10 mM Tris-HCl pH 7.5, 50 mM NaCl, 1 mM DTT, 4% glycerol, room temperature, 30 min; GST-TFs on glutathione beads, 16-mer random dsDNA library, 0.1% formaldehyde crosslink after washing; high values mean tight binding
# FEV = biological target: T1, FEV (Homo sapiens, UniProt Q99581 1-238); conditions: protein: recombinant; tags: N-terminal GST; dsDNA, one strand shown
# T1 sequence: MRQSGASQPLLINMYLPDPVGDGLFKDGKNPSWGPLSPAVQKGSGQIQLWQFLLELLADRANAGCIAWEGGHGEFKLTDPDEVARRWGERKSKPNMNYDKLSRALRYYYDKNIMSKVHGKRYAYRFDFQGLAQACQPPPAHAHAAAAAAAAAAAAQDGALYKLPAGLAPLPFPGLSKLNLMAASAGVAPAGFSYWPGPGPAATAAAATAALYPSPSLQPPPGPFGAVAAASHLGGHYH
# Outline: (§1)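 The binding signal reported is, for every hexamer, its read frequency for a factor over its read frequency for the tag-only sample. Reads came from pools of yeast-expressed, GST-fused human transcription factors on glutathione beads, barcoded with DNA and mixed with that sample, which were incubated with 200 nmole of a random double-stranded 16-mer DNA library in Tris/NaCl/DTT/glycerol buffer at room temperature for 30 min. After washing, the pools were crosslinked with 0.1% formaldehyde, proximity-ligated with BsaI/T4 ligase for 1 h at 37 °C, PCR-amplified and sequenced on an Illumina NextSeq500.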
# ETV5 = ETV5 (Homo sapiens, UniProt P41161 1-510); conditions: protein: recombinant; tags: N-terminal GST; dsDNA, one strand shown
# Outline: as §1
# HSF1 = HSF1 (Homo sapiens, UniProt Q00613 1-529); conditions: protein: recombinant; tags: N-terminal GST; chain copies: 3; dsDNA, one strand shown
# Outline: as §1
# SPIC = biological target: T2, SPIC (Homo sapiens, UniProt Q8N5J4 1-248); conditions: protein: recombinant; tags: N-terminal GST; dsDNA, one strand shown
# T2 sequence: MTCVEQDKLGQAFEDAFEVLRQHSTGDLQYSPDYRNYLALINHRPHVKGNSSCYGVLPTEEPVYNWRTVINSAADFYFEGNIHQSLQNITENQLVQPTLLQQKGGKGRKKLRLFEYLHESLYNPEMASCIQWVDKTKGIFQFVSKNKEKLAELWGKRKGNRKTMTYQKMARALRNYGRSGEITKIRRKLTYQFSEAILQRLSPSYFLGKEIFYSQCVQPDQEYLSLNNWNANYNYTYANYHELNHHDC
# Outline: as §1
# ELF4 = ELF4 (Homo sapiens, UniProt Q99607 1-663); conditions: protein: recombinant; tags: N-terminal GST; dsDNA, one strand shown
# Outline: as §1
# ELK4 = biological target: T3, ELK4 (Homo sapiens, UniProt P28324-2 1-405); conditions: protein: recombinant; tags: N-terminal GST; dsDNA, one strand shown
# T3 sequence: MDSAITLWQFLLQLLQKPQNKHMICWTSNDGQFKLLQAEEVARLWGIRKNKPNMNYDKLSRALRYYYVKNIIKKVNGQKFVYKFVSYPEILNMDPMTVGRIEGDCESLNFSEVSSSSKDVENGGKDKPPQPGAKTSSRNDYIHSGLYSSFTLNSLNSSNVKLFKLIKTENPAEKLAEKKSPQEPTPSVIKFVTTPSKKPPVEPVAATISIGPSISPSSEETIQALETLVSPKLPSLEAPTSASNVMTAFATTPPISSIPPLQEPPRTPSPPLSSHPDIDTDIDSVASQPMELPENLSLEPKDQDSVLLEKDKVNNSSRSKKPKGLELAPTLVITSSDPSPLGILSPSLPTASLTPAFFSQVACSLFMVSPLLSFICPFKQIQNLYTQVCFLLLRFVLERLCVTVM
# Outline: as §1
# ETV2 = biological target: T4, ETV2 (Homo sapiens, UniProt O00321 1-342); conditions: protein: recombinant; tags: N-terminal GST; dsDNA, one strand shown
# T4 sequence: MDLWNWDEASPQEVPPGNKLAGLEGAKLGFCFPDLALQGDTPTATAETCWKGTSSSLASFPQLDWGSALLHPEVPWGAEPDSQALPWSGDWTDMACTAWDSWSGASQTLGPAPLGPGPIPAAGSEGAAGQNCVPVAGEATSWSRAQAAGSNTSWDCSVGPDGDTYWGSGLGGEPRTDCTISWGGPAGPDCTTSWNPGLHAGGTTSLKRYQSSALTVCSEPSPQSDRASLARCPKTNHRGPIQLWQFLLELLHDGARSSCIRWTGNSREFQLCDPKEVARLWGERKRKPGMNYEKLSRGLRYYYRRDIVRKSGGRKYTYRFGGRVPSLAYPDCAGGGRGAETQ
# Outline: as §1
# ELF3 = biological target: T5, ELF3 (Homo sapiens, UniProt P78545 1-371); conditions: protein: recombinant; tags: N-terminal GST; dsDNA, one strand shown
# T5 sequence: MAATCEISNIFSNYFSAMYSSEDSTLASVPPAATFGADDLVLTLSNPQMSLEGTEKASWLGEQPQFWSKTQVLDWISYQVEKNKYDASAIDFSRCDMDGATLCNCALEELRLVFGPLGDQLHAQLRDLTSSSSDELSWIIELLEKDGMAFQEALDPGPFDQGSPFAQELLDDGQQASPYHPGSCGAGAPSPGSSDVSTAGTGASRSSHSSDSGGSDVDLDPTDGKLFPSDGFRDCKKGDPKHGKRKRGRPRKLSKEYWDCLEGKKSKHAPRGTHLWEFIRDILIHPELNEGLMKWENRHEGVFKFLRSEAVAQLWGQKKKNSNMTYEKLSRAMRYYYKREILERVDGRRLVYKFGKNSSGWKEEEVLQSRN
# Outline: as §1
# CRX = CRX (Homo sapiens, UniProt O43186 1-299); conditions: protein: recombinant; tags: N-terminal GST; dsDNA, one strand shown
# Outline: as §1
# ETV1 = ETV1 (Homo sapiens, UniProt P50549 1-477); conditions: protein: recombinant; tags: N-terminal GST; dsDNA, one strand shown
# Outline: as §1
# ERF = biological target: T6, ERF (Homo sapiens, UniProt P50548 1-548); conditions: protein: recombinant; tags: N-terminal GST; dsDNA, one strand shown
# T6 sequence: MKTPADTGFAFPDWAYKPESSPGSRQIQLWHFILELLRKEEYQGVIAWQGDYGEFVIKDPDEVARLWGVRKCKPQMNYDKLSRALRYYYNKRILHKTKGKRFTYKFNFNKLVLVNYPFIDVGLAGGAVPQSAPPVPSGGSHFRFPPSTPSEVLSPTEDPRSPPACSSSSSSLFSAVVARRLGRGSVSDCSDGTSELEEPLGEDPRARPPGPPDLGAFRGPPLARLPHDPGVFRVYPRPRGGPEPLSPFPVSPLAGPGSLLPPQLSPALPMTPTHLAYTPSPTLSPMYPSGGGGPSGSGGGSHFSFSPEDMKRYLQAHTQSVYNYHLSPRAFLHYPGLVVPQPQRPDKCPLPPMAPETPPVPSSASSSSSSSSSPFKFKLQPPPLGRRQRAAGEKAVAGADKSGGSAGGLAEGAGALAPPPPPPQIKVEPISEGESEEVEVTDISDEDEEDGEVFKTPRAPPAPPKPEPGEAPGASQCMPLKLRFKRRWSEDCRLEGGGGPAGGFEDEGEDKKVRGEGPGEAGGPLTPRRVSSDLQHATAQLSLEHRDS
# Outline: as §1
# ETV3L = biological target: T7, ETV3L (Homo sapiens, UniProt Q6ZN32 1-361); conditions: protein: recombinant; tags: N-terminal GST; dsDNA, one strand shown
# T7 sequence: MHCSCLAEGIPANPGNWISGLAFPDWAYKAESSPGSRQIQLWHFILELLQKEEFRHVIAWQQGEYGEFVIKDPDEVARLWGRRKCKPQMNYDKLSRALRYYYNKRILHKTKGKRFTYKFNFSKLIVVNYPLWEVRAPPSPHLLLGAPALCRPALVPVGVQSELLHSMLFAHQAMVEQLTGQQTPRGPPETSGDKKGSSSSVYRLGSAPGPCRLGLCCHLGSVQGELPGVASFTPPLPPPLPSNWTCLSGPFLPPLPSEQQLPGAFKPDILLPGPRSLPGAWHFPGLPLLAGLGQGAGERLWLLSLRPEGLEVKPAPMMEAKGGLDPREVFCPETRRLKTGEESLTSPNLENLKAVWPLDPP
# Outline: as §1
# ETS2 = biological target: T8, ETS2 (Homo sapiens, UniProt P15036 1-469); conditions: protein: recombinant; tags: N-terminal GST; dsDNA, one strand shown
# T8 sequence: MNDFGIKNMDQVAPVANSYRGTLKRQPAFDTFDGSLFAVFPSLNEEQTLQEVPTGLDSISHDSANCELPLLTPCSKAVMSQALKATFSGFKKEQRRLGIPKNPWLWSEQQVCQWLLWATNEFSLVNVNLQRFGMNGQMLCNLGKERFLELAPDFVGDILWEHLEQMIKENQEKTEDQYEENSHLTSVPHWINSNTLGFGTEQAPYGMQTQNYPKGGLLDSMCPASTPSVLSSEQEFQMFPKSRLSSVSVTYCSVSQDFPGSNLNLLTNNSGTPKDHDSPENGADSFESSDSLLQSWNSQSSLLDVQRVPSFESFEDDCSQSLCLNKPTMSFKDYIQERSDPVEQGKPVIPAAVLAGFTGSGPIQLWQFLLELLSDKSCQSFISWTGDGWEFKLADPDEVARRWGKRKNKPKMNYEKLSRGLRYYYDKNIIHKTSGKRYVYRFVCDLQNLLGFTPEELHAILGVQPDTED
# Outline: as §1
# SPDEF = biological target: T9, SPDEF (Homo sapiens, UniProt O95238 1-335); conditions: protein: recombinant; tags: N-terminal GST; dsDNA, one strand shown
# T9 sequence: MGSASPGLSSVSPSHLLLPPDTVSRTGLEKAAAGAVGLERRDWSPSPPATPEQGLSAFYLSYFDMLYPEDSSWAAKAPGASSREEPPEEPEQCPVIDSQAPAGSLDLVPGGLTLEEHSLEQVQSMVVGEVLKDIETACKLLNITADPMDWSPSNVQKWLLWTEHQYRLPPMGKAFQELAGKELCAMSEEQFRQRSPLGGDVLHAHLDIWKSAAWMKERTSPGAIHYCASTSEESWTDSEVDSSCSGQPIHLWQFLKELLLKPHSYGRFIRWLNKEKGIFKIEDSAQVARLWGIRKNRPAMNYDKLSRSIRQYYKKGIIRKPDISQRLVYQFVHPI
# Outline: as §1
# ETV7 = biological target: T10, ETV7 (Homo sapiens, UniProt Q9Y603 1-341); conditions: protein: recombinant; tags: N-terminal GST; dsDNA, one strand shown
# T10 sequence: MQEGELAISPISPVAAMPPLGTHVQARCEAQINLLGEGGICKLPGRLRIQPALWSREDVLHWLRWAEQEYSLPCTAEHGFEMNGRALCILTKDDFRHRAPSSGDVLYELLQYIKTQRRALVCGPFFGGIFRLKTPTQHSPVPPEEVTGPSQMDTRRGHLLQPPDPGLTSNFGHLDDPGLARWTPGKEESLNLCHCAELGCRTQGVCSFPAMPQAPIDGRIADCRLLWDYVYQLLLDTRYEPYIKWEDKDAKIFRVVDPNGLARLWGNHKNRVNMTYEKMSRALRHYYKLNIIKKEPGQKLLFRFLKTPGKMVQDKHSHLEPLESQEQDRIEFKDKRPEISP
# Outline: as §1
# ELF5 = biological target: T11, ELF5 (Homo sapiens, UniProt Q9UKW6-2 1-255); conditions: protein: recombinant; tags: N-terminal GST; dsDNA, one strand shown
# T11 sequence: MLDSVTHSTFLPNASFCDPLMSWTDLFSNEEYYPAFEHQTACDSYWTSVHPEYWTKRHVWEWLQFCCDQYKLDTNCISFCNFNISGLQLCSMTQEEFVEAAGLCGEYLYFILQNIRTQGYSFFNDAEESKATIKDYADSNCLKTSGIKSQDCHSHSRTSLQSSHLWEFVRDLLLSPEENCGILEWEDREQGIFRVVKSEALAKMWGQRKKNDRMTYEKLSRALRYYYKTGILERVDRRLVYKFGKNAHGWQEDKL
# Outline: as §1
# ETV3 = biological target: T12, ETV3 (Homo sapiens, UniProt P41162-2 1-143); conditions: protein: recombinant; tags: N-terminal GST; dsDNA, one strand shown
# T12 sequence: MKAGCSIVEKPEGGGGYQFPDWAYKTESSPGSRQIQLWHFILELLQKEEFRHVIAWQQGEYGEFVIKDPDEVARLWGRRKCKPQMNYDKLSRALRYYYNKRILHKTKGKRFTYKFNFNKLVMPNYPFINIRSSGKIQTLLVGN
# Outline: as §1
# ETV6 = ETV6 (Homo sapiens, UniProt P41212 1-452); conditions: protein: recombinant; tags: N-terminal GST; dsDNA, one strand shown
# Outline: as §1
# Chain of CRX (O43186 whole entry): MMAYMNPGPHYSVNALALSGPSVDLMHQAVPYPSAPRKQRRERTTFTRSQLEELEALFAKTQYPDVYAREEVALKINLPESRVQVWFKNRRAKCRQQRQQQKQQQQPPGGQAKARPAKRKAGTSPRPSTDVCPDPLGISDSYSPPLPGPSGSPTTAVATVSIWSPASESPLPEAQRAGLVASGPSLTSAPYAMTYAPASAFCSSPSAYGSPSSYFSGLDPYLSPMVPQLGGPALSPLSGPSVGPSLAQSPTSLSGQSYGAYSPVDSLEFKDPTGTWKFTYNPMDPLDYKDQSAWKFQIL
# Chain of HSF1 (Q00613 whole entry): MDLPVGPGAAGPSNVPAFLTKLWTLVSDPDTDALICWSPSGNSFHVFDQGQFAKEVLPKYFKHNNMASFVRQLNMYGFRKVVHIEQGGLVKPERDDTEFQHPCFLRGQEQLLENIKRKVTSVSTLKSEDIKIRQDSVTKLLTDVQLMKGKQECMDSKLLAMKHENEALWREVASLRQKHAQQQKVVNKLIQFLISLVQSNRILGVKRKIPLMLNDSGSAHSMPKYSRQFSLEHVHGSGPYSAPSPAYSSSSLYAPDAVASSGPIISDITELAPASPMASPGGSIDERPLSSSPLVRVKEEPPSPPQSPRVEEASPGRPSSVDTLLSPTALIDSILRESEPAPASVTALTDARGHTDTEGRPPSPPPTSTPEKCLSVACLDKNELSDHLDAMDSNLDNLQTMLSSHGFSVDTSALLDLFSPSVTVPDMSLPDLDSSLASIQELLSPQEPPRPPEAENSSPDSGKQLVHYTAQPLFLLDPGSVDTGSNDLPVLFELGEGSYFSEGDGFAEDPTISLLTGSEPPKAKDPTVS
# Chain of ETV1 (P50549 whole entry): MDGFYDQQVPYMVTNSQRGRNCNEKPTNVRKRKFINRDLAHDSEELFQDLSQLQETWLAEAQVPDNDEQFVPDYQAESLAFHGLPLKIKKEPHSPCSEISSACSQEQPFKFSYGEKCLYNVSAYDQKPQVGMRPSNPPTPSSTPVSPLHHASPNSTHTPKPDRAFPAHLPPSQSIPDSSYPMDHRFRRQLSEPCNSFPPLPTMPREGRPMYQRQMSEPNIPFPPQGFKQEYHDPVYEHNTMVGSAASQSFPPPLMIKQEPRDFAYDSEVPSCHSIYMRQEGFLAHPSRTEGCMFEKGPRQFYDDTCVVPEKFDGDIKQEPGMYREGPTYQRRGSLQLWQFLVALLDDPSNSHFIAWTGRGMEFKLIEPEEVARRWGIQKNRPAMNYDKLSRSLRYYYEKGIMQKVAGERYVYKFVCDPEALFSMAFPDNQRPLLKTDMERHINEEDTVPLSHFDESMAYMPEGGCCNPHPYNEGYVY
# Chain of ELF4 (Q99607 whole entry): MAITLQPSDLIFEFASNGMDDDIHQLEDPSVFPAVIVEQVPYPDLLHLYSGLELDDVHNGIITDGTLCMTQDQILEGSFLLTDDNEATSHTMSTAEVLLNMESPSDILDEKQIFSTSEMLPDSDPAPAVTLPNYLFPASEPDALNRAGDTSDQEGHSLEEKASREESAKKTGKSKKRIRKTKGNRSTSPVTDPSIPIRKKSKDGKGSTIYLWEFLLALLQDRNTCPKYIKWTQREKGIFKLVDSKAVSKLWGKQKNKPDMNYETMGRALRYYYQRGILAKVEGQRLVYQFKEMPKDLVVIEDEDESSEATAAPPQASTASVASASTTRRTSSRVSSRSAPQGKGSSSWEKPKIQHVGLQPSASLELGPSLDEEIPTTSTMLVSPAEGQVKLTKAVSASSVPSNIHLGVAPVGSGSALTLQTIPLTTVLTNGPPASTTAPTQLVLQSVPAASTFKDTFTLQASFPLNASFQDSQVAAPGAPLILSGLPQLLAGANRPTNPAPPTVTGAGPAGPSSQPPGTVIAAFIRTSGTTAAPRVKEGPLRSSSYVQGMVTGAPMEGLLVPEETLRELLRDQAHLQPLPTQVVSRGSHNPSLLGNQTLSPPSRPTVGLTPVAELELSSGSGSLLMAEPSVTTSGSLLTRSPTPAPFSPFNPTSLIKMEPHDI
# Chain of ETV6 (P41212 whole entry): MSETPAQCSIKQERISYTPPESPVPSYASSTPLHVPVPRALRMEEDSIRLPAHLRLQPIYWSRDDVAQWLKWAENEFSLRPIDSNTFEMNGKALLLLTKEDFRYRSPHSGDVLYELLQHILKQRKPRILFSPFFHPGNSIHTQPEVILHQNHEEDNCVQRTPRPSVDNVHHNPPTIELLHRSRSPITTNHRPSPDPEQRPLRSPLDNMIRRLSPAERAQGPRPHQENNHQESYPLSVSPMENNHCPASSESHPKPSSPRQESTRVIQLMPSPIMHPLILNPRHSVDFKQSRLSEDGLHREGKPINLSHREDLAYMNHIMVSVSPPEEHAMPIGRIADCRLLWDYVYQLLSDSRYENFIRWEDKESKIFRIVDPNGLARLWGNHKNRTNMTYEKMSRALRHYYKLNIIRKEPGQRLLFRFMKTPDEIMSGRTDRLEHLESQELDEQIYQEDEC
# Chain of ETV5 (P41161 whole entry): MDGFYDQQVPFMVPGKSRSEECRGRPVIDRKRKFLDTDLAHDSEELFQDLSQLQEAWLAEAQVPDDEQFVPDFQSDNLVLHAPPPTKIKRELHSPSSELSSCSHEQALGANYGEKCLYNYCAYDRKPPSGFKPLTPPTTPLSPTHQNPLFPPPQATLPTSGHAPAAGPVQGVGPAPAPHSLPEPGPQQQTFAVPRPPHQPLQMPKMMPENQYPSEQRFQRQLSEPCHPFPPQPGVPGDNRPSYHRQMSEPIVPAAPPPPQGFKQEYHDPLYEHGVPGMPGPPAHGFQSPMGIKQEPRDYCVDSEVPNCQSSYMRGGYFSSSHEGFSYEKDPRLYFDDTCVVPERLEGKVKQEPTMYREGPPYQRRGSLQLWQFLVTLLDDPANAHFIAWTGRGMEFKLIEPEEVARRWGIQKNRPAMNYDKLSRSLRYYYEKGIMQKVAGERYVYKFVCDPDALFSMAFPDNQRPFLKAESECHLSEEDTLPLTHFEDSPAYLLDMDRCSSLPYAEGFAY
sequence,measurement,setting,value
ATTTAG,binding signal,FEV,"1.08 fold enrichment (6-mer frequency, TF over GST control)"
same,binding signal,ETV5,"1.06 fold enrichment (6-mer frequency, TF over GST control)"
same,binding signal,HSF1,"1.37 fold enrichment (6-mer frequency, TF over GST control)"
same,binding signal,SPIC,"1.2 fold enrichment (6-mer frequency, TF over GST control)"
same,binding signal,ELF4,"1.05 fold enrichment (6-mer frequency, TF over GST control)"
same,binding signal,ELK4,"1.17 fold enrichment (6-mer frequency, TF over GST control)"
same,binding signal,ETV2,"1.3 fold enrichment (6-mer frequency, TF over GST control)"
same,binding signal,ELF3,"1.17 fold enrichment (6-mer frequency, TF over GST control)"
same,binding signal,CRX,"1.66 fold enrichment (6-mer frequency, TF over GST control)"
same,binding signal,ETV1,"1.11 fold enrichment (6-mer frequency, TF over GST control)"
same,binding signal,ERF,"1.22 fold enrichment (6-mer frequency, TF over GST control)"
same,binding signal,ETV3L,"1.15 fold enrichment (6-mer frequency, TF over GST control)"
same,binding signal,ETS2,"1.07 fold enrichment (6-mer frequency, TF over GST control)"
same,binding signal,SPDEF,"1.13 fold enrichment (6-mer frequency, TF over GST control)"
same,binding signal,ETV7,"1.07 fold enrichment (6-mer frequency, TF over GST control)"
same,binding signal,ELF5,"1.04 fold enrichment (6-mer frequency, TF over GST control)"
same,binding signal,ETV3,"1.12 fold enrichment (6-mer frequency, TF over GST control)"
same,binding signal,ETV6,"1.21 fold enrichment (6-mer frequency, TF over GST control)"
